Reference: PubChem BioAssay (Tox21)
Inconclusive results are not listed. Calls of active or inactive are those of the source. Unless noted, the call rests on the fitted dose curve; in most records, active means well fitted curve in the direction sought with a large enough effect in the repeat runs; inconclusive means weak or mixed curves; inactive means no such curve, though single readings can be large; an effect the other way counts as inactive or inconclusive.

Columns and labels:
[1] = target: Luciferin 4-monooxygenase (Photinus pyralis) (UniProt P08659); experiment: qHTS assay to identify small molecule inhibitors of firefly luciferase (AID 1224835); further: nearly all actives have a fitted effect of over 25% in size
Outline: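 Biochemical qHTS: compounds run as interplate titrations against purified firefly enzyme, with D-luciferin and ATP each at its KM concentration. Light output recorded by CCD imaging.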

[2] = qHTS assay to identify small molecule agonists of the constitutive androstane receptor (CAR) signaling pathway - cell viability counter screen (AID 1224836); further: nearly all actives have a fitted effect of over 45% in size
Outline: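 HepG2-CYP2B6-hCAR, 2500 cells/well, 4 h pre-incubation; cpd 15 conc + PK11195 0.75 uM final; 23 h, 37 C/5% CO2; CellTiter-Fluor, fluorescence.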

[3] = qHTS assay to identify small molecule antagonists of the constitutive androstane receptor (CAR) signaling pathway - cell viability counter screen (AID 1224837); further: nearly all actives have a fitted effect of over 45% in size; further: potency means the concentration at half of the fitted maximal effect
Outline: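 Multiplexed cytotoxicity read-out for the CAR antagonist screen: double-stable HepG2-CYP2B6-hCAR cells co-treated with 50 nM CITCO (final) and compound over 15 concentrations, incubated 23 hr, then assessed by CellTiter-Fluor fluorescence.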

[4] = qHTS assay to identify small molecule antagonists of the estrogen related receptor signaling pathway with the pleiotropic PPARgamma coactivator (PGC) from Tox21 10K library - cell viability counter screen (AID 1224840; active means well fitted cell-killing curve with a large enough effect in the repeat runs, not every such curve was filed as active; further: nearly all actives have a fitted effect of over 40% in size)
Outline: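 Step one, plate 2,000 PGC/ERR cells per well; step two, incubate 6 h at 37 C/5% CO2; step three, pin-transfer compounds; step four, incubate 17.5 h; step five, add CellTiter-Fluor and read fluorescence after 30 min.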

[5] = qHTS assay to identify small molecule agonists of the hypoxia (HIF-1) signaling pathway - cell viability counter screen (AID 1224844; calls by dose curve; further: nearly all actives have a fitted effect of over 50% in size)
Outline: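 Tox21 10K compounds were added to HRE-bla ME-180 cells (0.5% dialyzed FBS) and incubated 17 hrs at 37C; ATP-based CellTiter-Glo luminescence then reported cell viability in the same wells.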

[6] = qHTS assay to identify small molecule agonists of H2AX (AID 1224845; active means well fitted activation curve with a large enough effect in the signal ratio in the repeat runs, not every such curve was filed as active; the % refers to the signal ratio)
Outline: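 Wild-type CHO-K1 cells, plated overnight, exposed 3hr at 37C to 15 concentrations (0.76% DMSO final). Lysed, then HTRF anti-pH2AX (S139) cryptate and anti-H2AX-d2 antibodies, 24 hr room temperature; 665/620 nm emission read.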

[7] = qHTS assay to identify small molecule agonists of the hypoxia (HIF-1) signaling pathway (AID 1224846; active means well fitted activation curve with a large enough effect in the signal ratio in the repeat runs, not every such curve was filed as active; the % refers to the signal ratio)
Outline: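 Steps: seed ME-180 HRE-bla cells (2,000/well, 0.5% dialyzed FBS); incubate 5 hrs at 37C; pin-transfer compounds or DMSO; incubate 17 hrs; add LiveBLAzer B/G substrate CCF4-AM; measure reporter activation by FRET.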

[8] = qHTS assay to identify small molecule agonists of H2AX - cell viability counter screen (AID 1224847; calls by dose curve; further: nearly all actives have a fitted effect of over 30% in size; further: potency means the concentration at half of the fitted maximal effect)
Outline: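 Cells plated first: CHO-K1, 1000 per well in 10% FBS medium, incubated overnight at 37C. Then 15-point compound titration added (final DMSO 0.76%) for 3 hr. Finally CellTiter-Glo added and luminescence read.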

[9] = qHTS assay to identify small molecule agonists of the estrogen related receptor (ERR) signaling pathway from Tox21 library (AID 1224849; calls by dose curve; further: nearly all actives have a fitted effect of over 15% in size); conditions: ERR reporter cell line, ONE-Glo luciferase, 18 h
Outline: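 Agonist signal is luciferase luminescence from an ERR reporter cell line treated 18 h at 37 C with DMSO-dissolved compounds, read 30 min after ONE-Glo addition at room temperature.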

[10] = qHTS RealTime-Glo MT Cell Viability Assay in HepG2 cells - 24 hour (AID 1224867); further: nearly all actives have a fitted effect of over 50% in size
Outline: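 Real-time, nonlytic viability: 600 HepG2 cells/well mixed with NanoLuc enzyme plus prosubstrate; 5 h settle, compound (DMSO) added by pintool; luminescence monitored over 40 h at 37 C.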

[11] = qHTS RealTime-Glo MT Cell Viability Assay in HEK293 cells - 32 hour (AID 1224868); further: nearly all actives have a fitted effect of over 50% in size; further: potency means the concentration at half of the fitted maximal effect
Outline: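 Cells + reagent dispensed (600 cells/well, HEK293) → 5 h at 37 C/5% CO2 → 23 nL compound in DMSO pinned → 40 h at 37 C → luminescence read at 0, 8, 16, 24, 32, 40 h.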

[12] = A CellTox Green Cytotoxicity Assay to monitor cytotoxicity in HEK293 cells - 0 hour (AID 1224869); further: nearly all actives have a fitted effect of over 50% in size
Outline: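 Cytotoxicity was tracked continuously in HEK293 cells by a DNA-binding dye excluded from viable cells. Compounds were transferred in DMSO 5 h after seeding; fluorescence was recorded at intervals up to 40 h.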

[13] = qHTS RealTime-Glo MT Cell Viability Assay in HepG2 cells - 40 hour (AID 1224870); further: nearly all actives have a fitted effect of over 50% in size
Outline: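 HepG2 cells (600/well) mixed with RealTime-Glo MT reagent, settled 5 h at 37 C/5% CO2 before compound addition. Nonlytic NanoLuc luminescence from viable-cell prosubstrate reduction read repeatedly during 40 h treatment at 37 C.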

[14] = qHTS assay to identify small molecule antagonists of the estrogen related receptor signaling pathway with the pleiotropic PPARgamma coactivator (PGC) from Tox21 10K library (AID 1224841; call rule not given here)
Outline: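 Antagonism in this quantitative HTS is taken from loss of luciferase signal in PGC/ERR cells. Cells (2,000/well) are treated with compounds in DMSO after a 6 h settling period and read by One-Glo luminescence after 18 h.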

[15] = qHTS assay to identify small molecule agonists of the estrogen related receptor signaling pathway with the pleiotropic PPARgamma coactivator (PGC) from Tox21 10K library (AID 1224842); further: nearly all actives have a fitted effect of over 15% in size; further: potency means the concentration at half of the fitted maximal effect
Outline: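 PGC/ERR reporter cell line, 2,000 cells per well, incubated 6 h at 37 C before 23 nL compound in DMSO was added. After 18 h at 37 C, One-Glo luminescence read following 30 min at room temperature.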

[16] = target: Thyrotropin receptor (Homo sapiens) (UniProt P16473); experiment: qHTS assay to identify small molecule agonists of the thyroid stimulating hormone receptor (TSHR) signaling pathway (AID 1224843; calls by dose curve; further: nearly all actives have a fitted effect of over 45% in size; further: potency means the concentration at half of the fitted maximal effect)
Outline: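 Steps: seed 800 TSHR-HEK293 cells per well; add test compound and hold 30 min at ambient temperature; dispense cAMP-d2 then anti-cAMP cryptate; incubate 1 h at ambient; measure fluorescence intensity.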

[17] = qHTS assay to identify small molecule antagonists of the estrogen related receptor (ERR) signaling pathway from Tox21 library (AID 1224848); further: nearly all actives have a fitted effect of over 50% in size; further: potency means the concentration at half of the fitted maximal effect
Outline: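 Luminescent reporter read-out (ONE-Glo) from NTP's ERR cell line after 18 h treatment at 37 C with DMSO-dissolved Tox21 compounds; cells pre-plated 6 h beforehand at 2,000 per well.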

[18] = target: Nuclear receptor subfamily 1 group I member 3 (Homo sapiens) (UniProt Q14994); experiment: qHTS assay to identify small molecule antagonists of the constitutive androstane receptor (CAR) signaling pathway (AID 1224838); further: nearly all actives have a fitted effect of over 40% in size
Outline: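 Compounds were titrated across 15 concentrations onto HepG2 cells double-stably expressing hCAR and a CYP2B6-2.2kb reporter, together with 50 nM CITCO (final). After 24 h at 37 C, luciferase activity was measured by luminescence.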

[19] = target: Nuclear receptor subfamily 1 group I member 3 (Homo sapiens) (UniProt Q14994); experiment: qHTS assay to identify small molecule agonists of the constitutive androstane receptor (CAR) signaling pathway (AID 1224839); further: nearly all actives have a fitted effect of over 15% in size; further: potency means the concentration at half of the fitted maximal effect;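 on activation: HepG2 cells stably carrying human CAR and a CYP2B6 luciferase reporter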
Outline: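 HepG2-CYP2B6-hCAR cells, 2500/well, 4 h pre-incubation; compounds 15 conc.; PK11195 0.75 uM final; 24 h, 37 C/5% CO2; ONE-Glo luciferase read.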
On the % scale 0 is the no-effect control and ±100 the full control effect.

Sequence of Nuclear receptor subfamily 1 group I member 3 (Homo sapiens) (Q14994 whole entry, looked up): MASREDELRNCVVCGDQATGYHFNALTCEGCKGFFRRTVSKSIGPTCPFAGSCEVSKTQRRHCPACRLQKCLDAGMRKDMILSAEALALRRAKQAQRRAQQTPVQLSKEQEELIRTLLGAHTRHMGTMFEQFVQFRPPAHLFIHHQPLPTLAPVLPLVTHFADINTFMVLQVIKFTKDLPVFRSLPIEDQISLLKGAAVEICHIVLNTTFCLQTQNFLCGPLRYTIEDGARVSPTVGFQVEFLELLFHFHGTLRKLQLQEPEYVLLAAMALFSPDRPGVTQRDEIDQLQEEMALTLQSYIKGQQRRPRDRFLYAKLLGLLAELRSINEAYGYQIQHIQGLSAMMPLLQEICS
Sequence of Luciferin 4-monooxygenase (Photinus pyralis) (P08659 whole entry, looked up): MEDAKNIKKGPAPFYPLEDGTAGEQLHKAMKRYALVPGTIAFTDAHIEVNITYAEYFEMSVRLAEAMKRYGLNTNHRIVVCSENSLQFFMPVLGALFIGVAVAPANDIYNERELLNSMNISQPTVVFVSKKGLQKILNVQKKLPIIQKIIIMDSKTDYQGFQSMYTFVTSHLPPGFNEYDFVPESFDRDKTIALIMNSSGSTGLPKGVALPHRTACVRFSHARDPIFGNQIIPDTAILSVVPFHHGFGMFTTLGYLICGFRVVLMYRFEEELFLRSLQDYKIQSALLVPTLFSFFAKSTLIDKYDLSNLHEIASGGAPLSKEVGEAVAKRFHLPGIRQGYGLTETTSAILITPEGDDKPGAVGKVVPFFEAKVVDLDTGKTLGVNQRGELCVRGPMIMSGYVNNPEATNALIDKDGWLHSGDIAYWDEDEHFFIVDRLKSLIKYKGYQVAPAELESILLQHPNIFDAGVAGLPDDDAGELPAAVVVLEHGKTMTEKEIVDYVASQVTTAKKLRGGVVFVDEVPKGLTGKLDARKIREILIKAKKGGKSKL
Sequence of Thyrotropin receptor (Homo sapiens) (P16473 whole entry, looked up): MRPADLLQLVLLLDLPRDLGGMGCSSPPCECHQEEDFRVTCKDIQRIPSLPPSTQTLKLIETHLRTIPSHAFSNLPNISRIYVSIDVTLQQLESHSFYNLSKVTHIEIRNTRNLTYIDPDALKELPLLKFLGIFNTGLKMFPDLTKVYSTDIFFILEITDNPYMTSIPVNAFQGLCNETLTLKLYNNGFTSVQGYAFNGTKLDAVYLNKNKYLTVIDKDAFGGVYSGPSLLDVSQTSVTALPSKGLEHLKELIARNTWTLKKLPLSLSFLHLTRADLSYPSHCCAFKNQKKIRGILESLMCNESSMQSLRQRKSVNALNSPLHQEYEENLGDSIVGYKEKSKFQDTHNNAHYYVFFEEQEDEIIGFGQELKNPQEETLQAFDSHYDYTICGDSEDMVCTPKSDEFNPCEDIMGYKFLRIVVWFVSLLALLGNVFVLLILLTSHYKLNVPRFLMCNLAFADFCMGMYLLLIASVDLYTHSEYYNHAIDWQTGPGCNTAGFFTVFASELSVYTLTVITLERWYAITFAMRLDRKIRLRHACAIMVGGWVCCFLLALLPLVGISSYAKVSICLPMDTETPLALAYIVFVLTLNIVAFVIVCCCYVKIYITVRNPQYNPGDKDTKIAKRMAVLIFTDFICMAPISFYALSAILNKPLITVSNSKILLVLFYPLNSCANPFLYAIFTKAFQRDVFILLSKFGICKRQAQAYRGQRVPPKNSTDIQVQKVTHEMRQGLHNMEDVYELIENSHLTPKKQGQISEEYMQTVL

CN(C)Cc1cc(C(C)(C)C)c(O)c(C(C)(C)C)c1
inactive: Potency [1] | Potency [2] | Potency [3] | Potency [4] | Potency [5] | Potency [6] | Potency [7] | Potency [8] | activity change, positive = activation ([9]; at 92.4 µM (top of the series)) -28.5% | Potency [10] | Potency [11] | Potency [12] | Potency [13]

CC(C)=CCNc1ncnc2c1ncn2[C@@H]1O[C@H](CO)[C@@H](O)[C@H]1O
inactive: Potency [1] | Potency [4] | Potency [14] | Potency [16] | activity change, positive = activation ([9]; at 42.5 µM (top of the series)) -51% | Potency [10] | Potency [12] | Potency [13]
active: Potency [3] 3.35 µM | Potency [15] 5.96 µM | Potency [8] 1.96 µM | Potency [17] 10.6 µM

c1ccsc1
inactive: Potency [1] | Potency [2] | Potency [18] | Potency [19] | Potency [4] | Potency [16] | Potency [5] | Potency [6] | Potency [7] | Potency [8] | Potency [10] | Potency [12] | Potency [13]

O=C(c1ccc(O)c(O)c1)c1ccc(O)cc1O
active: Potency [17] 54.4 µM | Potency [11] 27.5 µM
inactive: Potency [2] | Potency [3] | Potency [18] | Potency [19] | Potency [15] | Potency [16] | Potency [5] | Potency [8] | activity change, positive = activation ([9]; at 92.4 µM (top of the series)) -38% | Potency [10] | Potency [12] | Potency [13]

Cc1c(C)c2c(c(C)c1O)CC[C@@](C)(CCC[C@H](C)CCC[C@H](C)CCCC(C)C)O2
inactive: Potency [2] | Potency [4] | Potency [5] | Potency [6] | Potency [7] | Potency [8] | Potency [10] | Potency [11] | Potency [12]

O=C1CCc2cc(OCCCCc3nnnn3C3CCCCC3)ccc2N1
inactive: Potency [1] | Potency [2] | Potency [3] | Potency [4] | Potency [5] | Potency [6] | Potency [8] | Potency [10] | Potency [12] | Potency [13]

CC1(C)CCC[C@]2(C)[C@H]3CC(=O)O[C@]3(C)CC[C@@H]12
inactive: Potency [1] | Potency [2] | Potency [18] | Potency [19] | Potency [4] | Potency [5] | Potency [7] | Potency [10] | Potency [11] | Potency [12] | Potency [13]
active: Potency [16] 19.3 µM

O=c1c(O)c(-c2ccc(O)cc2O)oc2cc(O)cc(O)c12
inactive: Potency [2] | Potency [3] | Potency [18] | Potency [19] | Potency [4] | Potency [16] | Potency [10] | Potency [12] | Potency [13]

CC(C)=CCC1=C(O)c2ccccc2C(=O)C1=O
inactive: Potency [18] | Potency [5] | Potency [7] | activity change, positive = activation ([9]; at 92.4 µM (top of the series)) -51.5% | Potency [10] | Potency [12] | Potency [13]
active: Potency [19] 27.1 µM | Potency [17] 1.92 µM

C/C=C/C=C/COC(=O)C(C)C
inactive: Potency [2] | Potency [18] | Potency [19] | Potency [4] | Potency [7] | Potency [12]

CC(C)(C)c1csc(-c2cc3cc(OCc4ccccc4CC(=O)O)ccc3o2)n1
active: Potency [8] 113 µM | Potency [11] 38.9 µM
inactive: Potency [2] | Potency [3] | Potency [18] | Potency [4] | Potency [16] | Potency [10] | Potency [12] | Potency [13]

CCCCCCCC
inactive: Potency [1] | Potency [2] | Potency [18] | Potency [19] | Potency [4] | Potency [15] | Potency [16] | Potency [6] | Potency [7] | Potency [8] | Potency [17] | activity change, positive = activation ([9]; at 92.4 µM (top of the series)) 4.82% | Potency [10] | Potency [11] | Potency [12] | Potency [13]
